Source: PubChem BioAssay (NCI)
The panel holds about 83,000 compounds, 20% with a hit somewhere; the sample as a whole holds those more often.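 Single-concentration screen, 48 h exposure, 96-well plates. Endpoint: percent growth. Below 10 = active.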 Values without a mark were called inactive. The source made the active and inactive calls.

Experiments:
Assay in all cases: NCI-60 one-dose screen, 48 h (100 = growth as untreated, 0 = no growth, -100 = all killed)
Settings in all cases: 10 µM unless noted
HCT-15 colon = test system: HCT-15 colon
HT29 colon = test system: HT29 colon
SNB-75 CNS = test system: SNB-75 CNS
SNB-19 CNS = test system: SNB-19 CNS
U251 CNS = test system: U251 CNS
PC-3 prostate = test system: PC-3 prostate
SK-MEL-5 melanoma = test system: SK-MEL-5 melanoma
UACC-62 melanoma = test system: UACC-62 melanoma
LOX IMVI melanoma = test system: LOX IMVI melanoma
SK-MEL-28 melanoma = test system: SK-MEL-28 melanoma
SK-MEL-2 melanoma = test system: SK-MEL-2 melanoma
EKVX NSCLC = test system: EKVX NSCLC
SN12C renal = test system: SN12C renal
UO-31 renal = test system: UO-31 renal
TK-10 renal = test system: TK-10 renal
ACHN renal = test system: ACHN renal
CAKI-1 renal = test system: CAKI-1 renal
CCRF-CEM leukemia = test system: CCRF-CEM leukemia
MOLT-4 leukemia = test system: MOLT-4 leukemia
A498 renal = test system: A498 renal

Structure (SMILES) | growth (HCT-15 colon) | growth (HT29 colon) | growth (SNB-75 CNS) | growth (SNB-19 CNS) | growth (U251 CNS) | growth (PC-3 prostate) | growth (SK-MEL-5 melanoma) | growth (UACC-62 melanoma) | growth (LOX IMVI melanoma) | growth (SK-MEL-28 melanoma) | growth (SK-MEL-2 melanoma) | growth (EKVX NSCLC) | growth (SN12C renal) | growth (UO-31 renal) | growth (TK-10 renal) | growth (ACHN renal) | growth (CAKI-1 renal) | growth (CCRF-CEM leukemia) | growth (MOLT-4 leukemia) | growth (A498 renal)
O=C(NCCOCCOCCOCCNC(=O)c1cc2c(o1)C(=O)c1ccccc1C2=O)NC12CC3CC(CC(C3)C1)C2 | -74.7% (active) | 1.21% (active) | -99.6% (active) | -2.04% (active) | -22% (active) | 12.1% | -97.7% (active) | -93.6% (active) | -46.2% (active) | -40.8% (active) | -17.9% (active) | -4.03% (active) | -68.2% (active) | -59% (active) | -3.88% (active) | 0.47% (active) | -5.41% (active) | 18.8% | 12.1% | 
CO/C(=C1/NC(=O)C(Cc2ccc(O)c(Br)c2)N(C)C(=O)C(C)NC(=O)CCC/C=C(\C)CCC(C)OC1=O)c1ccccc1 (stereo not given) | 3.37% (active) | 5.97% (active) | -94.2% (active) | -4.37% (active) | -36.8% (active) | -9.06% (active) | -67.6% (active) | 9.3% (active) | -34.2% (active) | -25.8% (active) | -100% (active) | -25.3% (active) | 6.56% (active) | -84.9% (active) | -83.2% (active) | -34.7% (active) |  | 0.832% (active) | -12.2% (active) | -63.7% (active)
CCOC(=O)N1CCc2c(sc3c2C(=O)N[C@H](c2ccc(OC)cc2)N3)C1 | 106% | 86.2% | 91.7% | 90% | 96.7% | 89.1% | 99.1% | 91.8% | 101% | 109% | 96.5% | 101% | 85.4% | 87.6% | 109% | 103% |  | 95.9% | 99.7% | 96.4%
O=C1Nc2ccccc2/C1=N/N=C/c1ccc(OC2OC(CO)C(O)C(O)C2O)cc1 (stereo not given) | 105% | 103% | 96.8% | 100% | 106% | 105% | 103% | 101% | 101% | 108% | 107% | 100% | 101% | 78.6% | 110% | 103% | 95.1% | 107% | 112% | 
O=C1NC(=S)S/C1=C\N1N=C(c2ccc(Cl)cc2)CC1c1ccc(F)cc1 (stereo not given) | 78.5% | 85.5% | 76.1% | 81.7% | 68.7% | 81.6% | 77.8% | 73.6% | 80.6% | 103% | 95.5% | 76% | 96.5% | 60.1% | 101% | 87.2% | 85.4% | 65.5% | 45.1% | 
COc1ccc(C2CC(c3cnccn3)=NN2)cc1OC (stereo not given) | 107% | 84.9% | 118% | 103% | 96.7% | 92% | 100% | 103% | 104% | 121% | 79% | 108% | 104% | 88.7% | 82.7% |  |  | 75.2% | 72% | 112%
Cc1ccc2c(n1)C(=O)C(Oc1ccc(F)cc1)=CC2=O | 81.8% | 108% | 83% | 110% | 95.3% | 98.9% | 91.4% | 99.7% | 88.5% | 113% | 110% | 103% | 100% | 93.9% | 101% | 9.92% (active) | 99.1% | 40.2% | 66.2% | 
COc1cc(C2CC(c3ccc(Nc4nc(Nc5ccc(F)cc5)nc(Nc5ccc(Cl)cc5)n4)cc3)=NN2C(C)=O)cc(OC)c1OC (stereo not given) | 65.7% | 46.3% | 54.7% | 74.5% | 62.6% | 32.6% | 60.1% | 62% | 82.8% | 88.7% | 66% | 202% | 80.8% | 53.6% | 60.7% | 77.5% |  | 27.6% | 4.27% (active) | 78.4%
N#C/C(=C\c1ccc(Br)cc1)n1nnc2ccccc21 | 2.5% (active) | 3.79% (active) | 24.8% | 29% | -35.7% (active) | 12.7% | 6.25% (active) | 14% | -75% (active) | 6.49% (active) | -1.82% (active) | 20% | 8.47% (active) | -13.6% (active) | 1.55% (active) | -16.7% (active) | 1.73% (active) | 8.29% (active) | 9.75% (active) | 
N#C/C(=C\c1ccc2c(c1)OCO2)n1nnc2ccccc21 | 9% (active) | 11.5% | -49.7% (active) | 19.8% | 13% | 12.5% | 20.4% | 20% | -11% (active) | 25.8% | 21.6% | 23% | 14.1% | 11.9% | 28.3% | 22.9% | 17.7% | 18.3% | 16.4% | 
NS(=O)(=O)c1cnccc1-n1ccc(=O)c(S(N)(=O)=O)c1 | 90.8% | 105% | 73.8% | 88.1% | 96.6% | 86.5% | 103% | 96.9% | 97.1% | 92.5% | 81.1% | 90.3% | 92.6% | 68.6% | 83.8% | 93.6% |  | 88.5% | 76.9% | 
CCOC(=O)c1ccc(NC(=O)CCCN(CC)CC)cc1 | 105% | 88.6% | 106% | 111% | 98.2% | 78.3% | 110% | 104% | 97.7% | 109% | 73% | 105% | 106% | 88.7% | 88.2% |  |  | 106% | 95.7% | 118%
CCCNCC(=O)Nc1ccc(C(=O)OC(C)(C)CC)cc1 | 106% | 79.4% | 104% | 99.7% | 100% | 75.8% | 98.2% | 96.3% | 100% | 112% | 95.6% | 98.1% | 105% | 86.3% | 93% |  |  | 104% | 89.7% | 108%
Nc1ccc(-c2cc3c(Nc4ccc(OCc5cccc(F)c5)c(Cl)c4)ncnc3s2)cc1 | 32.9% | 84.5% | 87.2% | 77.3% | 57% | 29.6% | 57.7% | 55.7% | 24.5% | 39.3% | 25.3% | 21.5% | 48.4% | 19.6% | 32.5% | 29.6% |  | 24% | 30% | 39.3%
O=[N+]([O-])c1ccc(-c2cc3c(Nc4ccc(OCc5cccc(Cl)c5)c(Cl)c4)ncnc3s2)cc1 | 55.3% | 47.3% | 69.8% | 67.6% | 52.8% | 48% | 97.6% | 78.3% | 66.4% | 86.8% | 79.4% | 68.4% | 85.1% | 59.9% | 70.1% | 63.3% |  | 52.2% | 47.5% | 72.3%
Cc1nc(Nc2ccc(NC(=S)Nc3ccccc3)cc2)nc2nc(SCc3ccccc3)[nH]c(=O)c12 | 108% | 120% | 104% | 102% | 100% | 100% | 99.7% | 81.7% | 101% | 115% | 110% | 99.2% | 93.6% | 86% | 199% | 107% |  | 92.3% | 87.4% | 102%
